# Results reported in paper PMC7862700, “An all-to-all approach to the identification of sequence-specific readers for epigenetic DNA modifications on cytosine”.
# Assays:
# Assay in all cases: DAPPL (digital affinity profiling via proximity ligation, sequencing); 10 mM Tris-HCl pH 7.5, 50 mM NaCl, 1 mM DTT, 4% glycerol, room temperature, 30 min; GST-TFs on glutathione beads, 16-mer random dsDNA library, 0.1% formaldehyde crosslink after washing; high values mean tight binding
# FLI1 = target: T1, FLI1 (Homo sapiens, UniProt Q01543 1-452); conditions: protein: recombinant; tags: N-terminal GST; dsDNA, one strand shown
# T1 sequence: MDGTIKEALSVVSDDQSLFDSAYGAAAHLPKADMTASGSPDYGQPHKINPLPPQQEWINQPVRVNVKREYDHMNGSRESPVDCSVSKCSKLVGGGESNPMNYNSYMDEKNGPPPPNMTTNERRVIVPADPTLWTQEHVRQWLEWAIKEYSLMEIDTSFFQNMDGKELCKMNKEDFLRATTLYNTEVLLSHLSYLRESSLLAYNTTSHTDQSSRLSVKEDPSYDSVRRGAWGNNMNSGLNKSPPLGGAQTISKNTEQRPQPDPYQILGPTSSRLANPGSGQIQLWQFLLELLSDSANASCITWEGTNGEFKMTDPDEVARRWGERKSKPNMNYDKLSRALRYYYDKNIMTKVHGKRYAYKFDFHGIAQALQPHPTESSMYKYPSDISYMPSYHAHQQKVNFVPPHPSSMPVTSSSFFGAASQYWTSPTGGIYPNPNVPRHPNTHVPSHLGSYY
# Method in brief: (§1)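 In yeast, human transcription factors were expressed with a GST fusion, then pulled down on glutathione beads and given DNA barcodes. Pooled with a tag-only sample, they were exposed to 200 nmole of a 16-mer random double-stranded DNA library (Tris/NaCl/DTT/glycerol buffer, room temperature, 30 min), washed, crosslinked with 0.1% formaldehyde, proximity-ligated using BsaI/T4 ligase for 1 h at 37 °C, PCR-amplified and read on an Illumina NextSeq500. Each hexamer's frequency of reads for a factor, divided by the matching frequency for the tag-only sample, gives the binding signal.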
# ELK1 = target: T2, ELK1 (Homo sapiens, UniProt P19419 1-428); conditions: protein: recombinant; tags: N-terminal GST; dsDNA, one strand shown
# T2 sequence: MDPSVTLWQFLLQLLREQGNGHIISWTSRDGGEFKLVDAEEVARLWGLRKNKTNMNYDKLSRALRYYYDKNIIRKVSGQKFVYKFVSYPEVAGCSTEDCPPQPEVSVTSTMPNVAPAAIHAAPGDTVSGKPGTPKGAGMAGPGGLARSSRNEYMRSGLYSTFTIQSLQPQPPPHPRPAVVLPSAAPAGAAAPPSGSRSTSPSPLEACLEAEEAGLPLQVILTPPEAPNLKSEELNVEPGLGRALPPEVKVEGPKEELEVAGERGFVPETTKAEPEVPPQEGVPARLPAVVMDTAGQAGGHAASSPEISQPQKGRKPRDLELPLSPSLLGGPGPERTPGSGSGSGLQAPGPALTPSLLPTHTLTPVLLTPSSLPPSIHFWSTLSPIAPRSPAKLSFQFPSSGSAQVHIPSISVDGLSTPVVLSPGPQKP
# Method in brief: as §1
# GABPA = target: T3, GABPA (Homo sapiens, UniProt Q06546 1-454); conditions: protein: recombinant; tags: N-terminal GST; dsDNA, one strand shown
# T3 sequence: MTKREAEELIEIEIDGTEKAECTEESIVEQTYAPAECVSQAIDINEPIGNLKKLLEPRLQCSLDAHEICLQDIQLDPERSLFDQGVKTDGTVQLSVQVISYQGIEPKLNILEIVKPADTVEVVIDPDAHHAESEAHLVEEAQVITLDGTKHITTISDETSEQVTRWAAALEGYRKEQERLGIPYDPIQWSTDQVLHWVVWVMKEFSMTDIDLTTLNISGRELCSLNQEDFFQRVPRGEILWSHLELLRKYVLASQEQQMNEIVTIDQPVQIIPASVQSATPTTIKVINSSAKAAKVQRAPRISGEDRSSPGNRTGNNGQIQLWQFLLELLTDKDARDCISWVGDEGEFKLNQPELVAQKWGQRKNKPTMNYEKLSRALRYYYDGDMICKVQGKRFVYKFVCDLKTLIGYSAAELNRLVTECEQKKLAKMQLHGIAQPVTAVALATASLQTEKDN
# Method in brief: as §1
# ERG = target: T4, ERG (Homo sapiens, UniProt P11308 1-479); conditions: protein: recombinant; tags: N-terminal GST; dsDNA, one strand shown
# T4 sequence: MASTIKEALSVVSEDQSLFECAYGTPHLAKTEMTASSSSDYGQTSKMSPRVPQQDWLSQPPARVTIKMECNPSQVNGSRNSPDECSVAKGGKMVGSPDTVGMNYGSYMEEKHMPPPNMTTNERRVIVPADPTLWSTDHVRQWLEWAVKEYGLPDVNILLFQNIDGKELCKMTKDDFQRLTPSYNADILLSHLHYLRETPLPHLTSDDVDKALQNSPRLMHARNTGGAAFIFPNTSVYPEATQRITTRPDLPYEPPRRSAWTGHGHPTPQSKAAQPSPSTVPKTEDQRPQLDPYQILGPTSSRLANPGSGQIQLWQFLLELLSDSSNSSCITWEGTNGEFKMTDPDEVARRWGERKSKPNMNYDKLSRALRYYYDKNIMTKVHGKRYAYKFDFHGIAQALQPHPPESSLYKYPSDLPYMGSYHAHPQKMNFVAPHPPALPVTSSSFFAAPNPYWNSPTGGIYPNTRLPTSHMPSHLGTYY
# Method in brief: as §1
# ELF1 = ELF1 (Homo sapiens, UniProt P32519 1-619); conditions: protein: recombinant; tags: N-terminal GST; dsDNA, one strand shown
# Method in brief: as §1
# EHF = target: T5, EHF (Homo sapiens, UniProt Q9NZC4 1-300); conditions: protein: recombinant; tags: N-terminal GST; dsDNA, one strand shown
# T5 sequence: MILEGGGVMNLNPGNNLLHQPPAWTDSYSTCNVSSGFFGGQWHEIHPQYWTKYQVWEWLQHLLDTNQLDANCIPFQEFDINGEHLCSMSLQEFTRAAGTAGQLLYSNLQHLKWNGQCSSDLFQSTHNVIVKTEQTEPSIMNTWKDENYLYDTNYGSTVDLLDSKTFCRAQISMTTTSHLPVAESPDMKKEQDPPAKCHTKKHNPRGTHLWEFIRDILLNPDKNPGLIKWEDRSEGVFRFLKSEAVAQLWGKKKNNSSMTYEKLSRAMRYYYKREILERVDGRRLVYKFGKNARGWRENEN
# Method in brief: as §1
# SPI1 = SPI1 (Homo sapiens, UniProt P17947 1-270); conditions: protein: recombinant; tags: N-terminal GST; dsDNA, one strand shown
# Method in brief: as §1
# SPIB = SPIB (Homo sapiens, UniProt Q01892 1-262); conditions: protein: recombinant; tags: N-terminal GST; dsDNA, one strand shown
# Method in brief: as §1
# ELK3 = target: T6, ELK3 (Homo sapiens, UniProt P41970 1-407); conditions: protein: recombinant; tags: N-terminal GST; dsDNA, one strand shown
# T6 sequence: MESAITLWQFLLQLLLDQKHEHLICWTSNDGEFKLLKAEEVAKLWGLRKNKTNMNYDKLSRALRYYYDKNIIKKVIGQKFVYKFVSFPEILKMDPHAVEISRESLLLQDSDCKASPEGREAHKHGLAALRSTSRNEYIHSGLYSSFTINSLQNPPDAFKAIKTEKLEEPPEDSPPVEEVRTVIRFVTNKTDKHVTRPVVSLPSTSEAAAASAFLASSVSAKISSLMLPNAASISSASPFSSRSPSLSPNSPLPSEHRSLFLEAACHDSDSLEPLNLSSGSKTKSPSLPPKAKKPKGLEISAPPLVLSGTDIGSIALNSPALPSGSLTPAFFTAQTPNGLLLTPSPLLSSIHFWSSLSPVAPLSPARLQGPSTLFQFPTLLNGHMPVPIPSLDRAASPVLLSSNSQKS
# Method in brief: as §1
# FEV = target: T7, FEV (Homo sapiens, UniProt Q99581 1-238); conditions: protein: recombinant; tags: N-terminal GST; dsDNA, one strand shown
# T7 sequence: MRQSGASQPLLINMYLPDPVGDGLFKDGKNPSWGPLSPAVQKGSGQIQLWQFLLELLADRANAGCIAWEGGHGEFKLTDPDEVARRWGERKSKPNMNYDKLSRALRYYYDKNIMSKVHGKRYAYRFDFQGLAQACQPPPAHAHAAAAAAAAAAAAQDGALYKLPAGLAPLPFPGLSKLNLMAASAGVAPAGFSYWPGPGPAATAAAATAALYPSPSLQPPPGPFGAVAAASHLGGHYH
# Method in brief: as §1
# ETV5 = ETV5 (Homo sapiens, UniProt P41161 1-510); conditions: protein: recombinant; tags: N-terminal GST; dsDNA, one strand shown
# Method in brief: as §1
# HSF1 = HSF1 (Homo sapiens, UniProt Q00613 1-529); conditions: protein: recombinant; tags: N-terminal GST; chain copies: 3; dsDNA, one strand shown
# Method in brief: as §1
# SPIC = target: T8, SPIC (Homo sapiens, UniProt Q8N5J4 1-248); conditions: protein: recombinant; tags: N-terminal GST; dsDNA, one strand shown
# T8 sequence: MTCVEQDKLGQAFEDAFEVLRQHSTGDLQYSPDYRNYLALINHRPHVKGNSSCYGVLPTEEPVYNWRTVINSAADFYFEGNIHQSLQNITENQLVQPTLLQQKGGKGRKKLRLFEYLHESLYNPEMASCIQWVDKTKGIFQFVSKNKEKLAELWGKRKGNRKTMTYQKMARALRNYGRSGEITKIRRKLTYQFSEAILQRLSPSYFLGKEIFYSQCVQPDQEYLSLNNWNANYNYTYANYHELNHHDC
# Method in brief: as §1
# ELF4 = ELF4 (Homo sapiens, UniProt Q99607 1-663); conditions: protein: recombinant; tags: N-terminal GST; dsDNA, one strand shown
# Method in brief: as §1
# ELK4 = target: T9, ELK4 (Homo sapiens, UniProt P28324-2 1-405); conditions: protein: recombinant; tags: N-terminal GST; dsDNA, one strand shown
# T9 sequence: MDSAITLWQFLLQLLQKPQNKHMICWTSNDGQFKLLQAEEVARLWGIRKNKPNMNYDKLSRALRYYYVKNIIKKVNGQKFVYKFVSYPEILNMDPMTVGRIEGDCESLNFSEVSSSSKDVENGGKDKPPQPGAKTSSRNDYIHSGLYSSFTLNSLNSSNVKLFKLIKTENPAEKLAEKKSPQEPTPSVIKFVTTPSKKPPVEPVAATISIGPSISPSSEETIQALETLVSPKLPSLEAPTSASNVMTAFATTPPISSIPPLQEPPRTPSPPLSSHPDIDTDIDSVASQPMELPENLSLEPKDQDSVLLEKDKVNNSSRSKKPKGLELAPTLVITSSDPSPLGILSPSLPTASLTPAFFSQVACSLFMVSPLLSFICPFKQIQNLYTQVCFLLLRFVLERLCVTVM
# Method in brief: as §1
# ETV2 = target: T10, ETV2 (Homo sapiens, UniProt O00321 1-342); conditions: protein: recombinant; tags: N-terminal GST; dsDNA, one strand shown
# T10 sequence: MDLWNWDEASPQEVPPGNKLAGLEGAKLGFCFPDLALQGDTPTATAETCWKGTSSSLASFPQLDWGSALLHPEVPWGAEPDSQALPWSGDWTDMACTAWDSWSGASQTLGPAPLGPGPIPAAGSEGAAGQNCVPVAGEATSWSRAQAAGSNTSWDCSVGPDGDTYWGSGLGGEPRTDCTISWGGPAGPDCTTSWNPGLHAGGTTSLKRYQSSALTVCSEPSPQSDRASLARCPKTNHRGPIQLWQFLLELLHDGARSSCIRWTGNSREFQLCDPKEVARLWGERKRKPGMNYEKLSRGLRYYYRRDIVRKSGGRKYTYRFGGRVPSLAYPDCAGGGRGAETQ
# Method in brief: as §1
# ELF3 = target: T11, ELF3 (Homo sapiens, UniProt P78545 1-371); conditions: protein: recombinant; tags: N-terminal GST; dsDNA, one strand shown
# T11 sequence: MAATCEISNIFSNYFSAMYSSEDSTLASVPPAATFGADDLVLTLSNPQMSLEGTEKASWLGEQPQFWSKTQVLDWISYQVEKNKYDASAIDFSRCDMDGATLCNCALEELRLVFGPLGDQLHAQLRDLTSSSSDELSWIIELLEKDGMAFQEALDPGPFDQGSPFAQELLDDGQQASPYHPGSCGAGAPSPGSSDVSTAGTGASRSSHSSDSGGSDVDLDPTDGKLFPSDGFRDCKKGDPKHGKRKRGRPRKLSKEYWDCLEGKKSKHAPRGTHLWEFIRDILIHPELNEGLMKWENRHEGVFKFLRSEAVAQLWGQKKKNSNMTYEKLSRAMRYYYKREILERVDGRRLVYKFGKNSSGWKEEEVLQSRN
# Method in brief: as §1
# ETV1 = ETV1 (Homo sapiens, UniProt P50549 1-477); conditions: protein: recombinant; tags: N-terminal GST; dsDNA, one strand shown
# Method in brief: as §1
# Sequence of ETV1 (P50549 whole entry): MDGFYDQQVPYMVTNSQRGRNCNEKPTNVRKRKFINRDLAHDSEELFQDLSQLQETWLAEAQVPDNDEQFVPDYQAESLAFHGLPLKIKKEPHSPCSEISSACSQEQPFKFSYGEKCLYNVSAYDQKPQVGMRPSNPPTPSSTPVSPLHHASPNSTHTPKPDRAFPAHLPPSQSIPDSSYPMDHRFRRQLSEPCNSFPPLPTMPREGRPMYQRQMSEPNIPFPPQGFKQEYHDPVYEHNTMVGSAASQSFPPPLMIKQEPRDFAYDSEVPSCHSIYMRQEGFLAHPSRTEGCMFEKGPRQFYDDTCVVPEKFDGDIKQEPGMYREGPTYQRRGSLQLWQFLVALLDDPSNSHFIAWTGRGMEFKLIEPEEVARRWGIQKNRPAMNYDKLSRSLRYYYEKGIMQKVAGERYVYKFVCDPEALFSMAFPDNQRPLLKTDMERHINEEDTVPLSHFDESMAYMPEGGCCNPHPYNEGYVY
# Sequence of ELF4 (Q99607 whole entry): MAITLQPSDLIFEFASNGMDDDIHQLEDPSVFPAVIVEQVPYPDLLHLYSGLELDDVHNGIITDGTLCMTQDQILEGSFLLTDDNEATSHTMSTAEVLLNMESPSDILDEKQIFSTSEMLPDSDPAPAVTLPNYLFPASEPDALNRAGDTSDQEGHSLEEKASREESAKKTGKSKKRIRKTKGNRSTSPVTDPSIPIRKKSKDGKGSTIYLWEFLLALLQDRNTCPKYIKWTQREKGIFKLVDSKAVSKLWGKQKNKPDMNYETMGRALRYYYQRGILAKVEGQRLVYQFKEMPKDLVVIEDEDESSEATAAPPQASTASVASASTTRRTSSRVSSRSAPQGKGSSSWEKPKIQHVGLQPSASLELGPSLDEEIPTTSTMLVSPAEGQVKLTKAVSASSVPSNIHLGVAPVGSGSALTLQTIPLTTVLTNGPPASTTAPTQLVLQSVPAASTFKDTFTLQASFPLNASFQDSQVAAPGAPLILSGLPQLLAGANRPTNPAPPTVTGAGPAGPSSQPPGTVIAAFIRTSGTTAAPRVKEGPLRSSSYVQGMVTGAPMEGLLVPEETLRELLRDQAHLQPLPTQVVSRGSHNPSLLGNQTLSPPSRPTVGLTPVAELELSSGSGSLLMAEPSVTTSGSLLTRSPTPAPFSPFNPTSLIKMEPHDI
# Sequence of ETV5 (P41161 whole entry): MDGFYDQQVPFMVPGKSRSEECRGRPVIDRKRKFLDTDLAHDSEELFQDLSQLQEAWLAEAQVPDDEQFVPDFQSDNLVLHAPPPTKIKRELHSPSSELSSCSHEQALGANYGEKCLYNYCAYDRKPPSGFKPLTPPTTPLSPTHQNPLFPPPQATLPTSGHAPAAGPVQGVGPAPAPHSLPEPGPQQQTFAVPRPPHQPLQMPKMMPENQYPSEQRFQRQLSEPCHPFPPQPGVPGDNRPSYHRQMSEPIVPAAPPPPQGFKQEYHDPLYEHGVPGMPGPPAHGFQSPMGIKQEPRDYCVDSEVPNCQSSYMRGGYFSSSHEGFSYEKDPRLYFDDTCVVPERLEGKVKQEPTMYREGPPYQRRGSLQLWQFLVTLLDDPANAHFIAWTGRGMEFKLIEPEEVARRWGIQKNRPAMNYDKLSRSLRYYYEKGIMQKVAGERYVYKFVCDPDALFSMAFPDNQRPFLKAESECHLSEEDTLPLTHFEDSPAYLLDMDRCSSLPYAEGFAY
# Sequence of ELF1 (P32519 whole entry): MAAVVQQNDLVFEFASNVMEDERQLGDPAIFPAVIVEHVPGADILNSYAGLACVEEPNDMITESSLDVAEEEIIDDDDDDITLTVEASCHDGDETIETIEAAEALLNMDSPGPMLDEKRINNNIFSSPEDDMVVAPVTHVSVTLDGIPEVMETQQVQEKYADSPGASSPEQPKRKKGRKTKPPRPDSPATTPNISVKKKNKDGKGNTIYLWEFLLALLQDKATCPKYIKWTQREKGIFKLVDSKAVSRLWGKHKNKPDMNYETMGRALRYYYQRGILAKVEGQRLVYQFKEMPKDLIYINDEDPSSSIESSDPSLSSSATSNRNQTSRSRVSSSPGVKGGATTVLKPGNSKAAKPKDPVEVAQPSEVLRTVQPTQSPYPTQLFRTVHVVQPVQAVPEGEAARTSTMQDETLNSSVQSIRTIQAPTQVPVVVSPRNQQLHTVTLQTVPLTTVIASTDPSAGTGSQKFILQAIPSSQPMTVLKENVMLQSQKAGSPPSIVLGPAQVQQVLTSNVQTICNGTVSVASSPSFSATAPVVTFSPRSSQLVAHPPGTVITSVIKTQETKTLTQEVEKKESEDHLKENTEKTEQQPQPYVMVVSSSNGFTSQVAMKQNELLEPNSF
# Sequence of HSF1 (Q00613 whole entry): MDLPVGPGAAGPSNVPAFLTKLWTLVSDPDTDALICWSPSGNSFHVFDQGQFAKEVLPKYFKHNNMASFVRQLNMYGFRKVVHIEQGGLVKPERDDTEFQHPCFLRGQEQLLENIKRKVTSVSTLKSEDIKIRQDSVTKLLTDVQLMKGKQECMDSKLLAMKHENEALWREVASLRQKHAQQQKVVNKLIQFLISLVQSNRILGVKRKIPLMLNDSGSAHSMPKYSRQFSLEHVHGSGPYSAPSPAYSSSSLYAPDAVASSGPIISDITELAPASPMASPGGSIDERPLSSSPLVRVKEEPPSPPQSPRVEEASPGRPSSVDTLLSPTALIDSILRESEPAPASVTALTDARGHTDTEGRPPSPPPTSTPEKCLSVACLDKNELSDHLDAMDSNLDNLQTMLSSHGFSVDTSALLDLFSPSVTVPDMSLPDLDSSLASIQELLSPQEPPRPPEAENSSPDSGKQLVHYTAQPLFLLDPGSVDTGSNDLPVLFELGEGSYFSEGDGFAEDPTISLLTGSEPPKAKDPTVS
# Sequence of SPIB (Q01892 whole entry): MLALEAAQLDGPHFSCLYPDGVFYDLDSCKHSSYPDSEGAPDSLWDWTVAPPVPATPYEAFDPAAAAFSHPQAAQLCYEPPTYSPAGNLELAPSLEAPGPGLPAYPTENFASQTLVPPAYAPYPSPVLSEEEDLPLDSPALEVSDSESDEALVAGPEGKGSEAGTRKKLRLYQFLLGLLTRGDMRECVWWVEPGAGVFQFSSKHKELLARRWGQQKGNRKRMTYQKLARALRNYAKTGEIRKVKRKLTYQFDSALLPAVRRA
sequence,measurement,setting,value
ACTCAC,binding signal,FLI1,"1.22 fold enrichment (6-mer frequency, TF over GST control)"
same,binding signal,ELK1,"1.31 fold enrichment (6-mer frequency, TF over GST control)"
same,binding signal,GABPA,"1.27 fold enrichment (6-mer frequency, TF over GST control)"
same,binding signal,ERG,"1.17 fold enrichment (6-mer frequency, TF over GST control)"
same,binding signal,ELF1,"1.18 fold enrichment (6-mer frequency, TF over GST control)"
same,binding signal,EHF,"1.24 fold enrichment (6-mer frequency, TF over GST control)"
same,binding signal,SPI1,"1.23 fold enrichment (6-mer frequency, TF over GST control)"
same,binding signal,SPIB,"1.44 fold enrichment (6-mer frequency, TF over GST control)"
same,binding signal,ELK3,"1.35 fold enrichment (6-mer frequency, TF over GST control)"
same,binding signal,FEV,"1.24 fold enrichment (6-mer frequency, TF over GST control)"
same,binding signal,ETV5,"1.18 fold enrichment (6-mer frequency, TF over GST control)"
same,binding signal,HSF1,"1.07 fold enrichment (6-mer frequency, TF over GST control)"
same,binding signal,SPIC,"1.25 fold enrichment (6-mer frequency, TF over GST control)"
same,binding signal,ELF4,"1.24 fold enrichment (6-mer frequency, TF over GST control)"
same,binding signal,ELK4,"1.18 fold enrichment (6-mer frequency, TF over GST control)"
same,binding signal,ETV2,"1.24 fold enrichment (6-mer frequency, TF over GST control)"
same,binding signal,ELF3,"1.31 fold enrichment (6-mer frequency, TF over GST control)"
same,binding signal,ETV1,"1.15 fold enrichment (6-mer frequency, TF over GST control)"
